Reference: PubChem BioAssay (EPA / NIEHS)
Records with an inconclusive call do not appear. The source made the active and inactive calls. The calls were made as follows, unless noted: active = hit-call score of the fitted dose curve at least 0.9, where 1 is the maximum; inconclusive = response in the unintended direction; inactive = score below 0.9.

Columns and labels:
[1] = ATG_TGFb_CIS: Attagene CIS-FACTORIAL HepG2 Assay for human Transforming Growth Factor (TGF) (AID 2282967; active = hit-call score of the fitted dose curve at least 0.9, where 1 is the maximum; inactive = score below 0.9); conditions: HepG2 Attagene CIS TGFb reporter, mRNA transcription; actives raise or lower the signal
How it was run: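 Multiplexed cis-reporter HepG2 system, 24 h treatment; mRNA induction read by fluorescence after RT-PCR and CE; DMSO negative control, bidirectional curve fitting.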

[2] = ATG_VDRE_CIS: Attagene CIS-FACTORIAL HepG2 Assay for human Vitamin D Receptor Element (VDRE) (AID 2282968; active = hit-call score of the fitted dose curve at least 0.9, where 1 is the maximum; inactive = score below 0.9); conditions: HepG2 VDRE cis-reporter transcription, actives raise or lower the signal
How it was run: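 Compounds were applied for 24 h to HepG2 cells transfected with promoter-regulated reporter units. Total RNA was reverse-transcribed, and reporter amplicons were fluorescently labelled and sized by capillary electrophoresis.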

[3] = molecular target: X-box-binding protein 1 (Homo sapiens) (UniProt P17861); assay: ATG_Xbp1_CIS: Attagene CIS-FACTORIAL HepG2 Assay for human X-box Binding Protein 1 (XBP1) (AID 2282972; active = hit-call score of the fitted dose curve at least 0.9, where 1 is the maximum; inactive = score below 0.9); conditions: HepG2 XBP1 cis-element reporter, Attagene multiplex; actives raise or lower the signal
Sequence of X-box-binding protein 1 (Homo sapiens) (P17861 whole entry, looked up): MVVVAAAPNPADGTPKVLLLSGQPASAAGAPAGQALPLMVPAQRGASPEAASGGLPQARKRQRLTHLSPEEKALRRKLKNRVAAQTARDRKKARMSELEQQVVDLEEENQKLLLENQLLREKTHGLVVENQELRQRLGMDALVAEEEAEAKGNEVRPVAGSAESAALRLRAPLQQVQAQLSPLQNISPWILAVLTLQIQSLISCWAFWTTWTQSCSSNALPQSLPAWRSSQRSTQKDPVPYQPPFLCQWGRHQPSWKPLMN
How it was run: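 Human hepatoma HepG2, cis-element reporter system, 24 h treatment; mRNA quantified by RT-PCR/CE fluorescence; fit relative to DMSO.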

[4] = ATG_M_19_TRANS: Attagene TRANS-FACTORIAL HepG2 Assay for M19 Transcription Factor (Internal Marker) (AID 2282974); conditions: HepG2 Attagene TRANS-FACTORIAL M19 internal marker reporter
How it was run: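 Fluorescence of 6-FAM-labelled reporter cDNA fragments, separated by capillary electrophoresis, served as the readout. These derived from HepG2 cells carrying transfected GAL4-UAS reporter units after 24 h dosing, with DMSO as negative control.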

[5] = molecular target: Glucocorticoid receptor (Homo sapiens) (UniProt P04150); assay: ATG_GR_TRANS: Attagene TRANS-FACTORIAL HepG2 Assay for human Glucocorticoid Receptor (GR) (AID 2282978); conditions: HepG2 Attagene TRANS GR reporter, mRNA transcription;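 also: activators score as hits since higher reporter transcript over DMSO is fitted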
Sequence of Glucocorticoid receptor (Homo sapiens) (P04150 whole entry, looked up, the tested form may be a part): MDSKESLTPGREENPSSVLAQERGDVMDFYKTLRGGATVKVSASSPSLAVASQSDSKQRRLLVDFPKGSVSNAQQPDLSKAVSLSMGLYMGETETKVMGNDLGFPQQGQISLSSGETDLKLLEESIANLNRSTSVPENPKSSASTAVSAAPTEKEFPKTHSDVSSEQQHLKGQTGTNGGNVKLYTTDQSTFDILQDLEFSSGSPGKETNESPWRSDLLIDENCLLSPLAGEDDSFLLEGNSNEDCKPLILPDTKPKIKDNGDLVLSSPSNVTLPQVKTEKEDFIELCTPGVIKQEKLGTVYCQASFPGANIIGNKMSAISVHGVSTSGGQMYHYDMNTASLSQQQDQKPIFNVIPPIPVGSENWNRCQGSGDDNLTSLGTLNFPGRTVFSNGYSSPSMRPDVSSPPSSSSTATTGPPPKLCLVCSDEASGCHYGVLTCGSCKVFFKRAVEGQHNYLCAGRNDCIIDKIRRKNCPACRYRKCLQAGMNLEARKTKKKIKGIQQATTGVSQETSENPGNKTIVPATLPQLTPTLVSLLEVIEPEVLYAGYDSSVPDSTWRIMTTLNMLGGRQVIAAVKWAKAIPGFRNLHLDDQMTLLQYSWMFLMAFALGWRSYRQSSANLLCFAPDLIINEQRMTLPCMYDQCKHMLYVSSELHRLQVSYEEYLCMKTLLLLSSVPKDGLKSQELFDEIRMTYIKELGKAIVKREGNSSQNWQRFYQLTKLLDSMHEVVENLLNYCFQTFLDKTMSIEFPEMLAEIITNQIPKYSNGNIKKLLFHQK
How it was run: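 Fluorescent capillary-electrophoresis quantitation of reporter mRNA is the readout, taken 24 h after dosing human HepG2 cells carrying transiently transfected GAL4-UAS reporter units activated by chimeric NR-GAL4 fusions; activity scored as induction over DMSO.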

[6] = molecular target: Oxysterols receptor LXR-beta (Homo sapiens) (UniProt P55055); assay: ATG_LXRb_TRANS: Attagene TRANS-FACTORIAL HepG2 Assay for human Liver X Receptor beta (LXRb) (AID 2282981); conditions: HepG2 Attagene TRANS GAL4-LXRb reporter, mRNA
Sequence of Oxysterols receptor LXR-beta (Homo sapiens) (P55055 whole entry, looked up, the tested form may be a part): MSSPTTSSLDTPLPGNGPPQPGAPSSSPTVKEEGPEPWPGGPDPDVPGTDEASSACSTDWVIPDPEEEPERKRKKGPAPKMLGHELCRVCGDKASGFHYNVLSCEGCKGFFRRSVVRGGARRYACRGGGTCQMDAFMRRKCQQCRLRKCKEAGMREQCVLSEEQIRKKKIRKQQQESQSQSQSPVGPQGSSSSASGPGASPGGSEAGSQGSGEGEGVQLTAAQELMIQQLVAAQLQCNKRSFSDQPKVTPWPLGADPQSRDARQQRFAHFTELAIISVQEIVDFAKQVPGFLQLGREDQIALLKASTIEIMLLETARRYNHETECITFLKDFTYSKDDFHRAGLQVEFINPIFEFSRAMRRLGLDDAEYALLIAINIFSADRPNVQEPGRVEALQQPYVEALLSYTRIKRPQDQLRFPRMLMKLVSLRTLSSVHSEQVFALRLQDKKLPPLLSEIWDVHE
How it was run: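 Multiplexed reporter assay, HepG2, 24 h dosing. Fluorescence of labelled RT-PCR products after capillary electrophoresis gives transcript level; positive fitting direction relative to DMSO.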

[7] = molecular target: Hepatocyte nuclear factor 4-alpha (Homo sapiens) (UniProt P41235); assay: ATG_HNF4a_TRANS: Attagene TRANS-FACTORIAL HepG2 Assay for human Hepatocyte Nuclear Factor 4 alpha (HNF4a) (AID 2282982); conditions: HepG2 HNF4a transactivation reporter, mRNA readout
Sequence of Hepatocyte nuclear factor 4-alpha (Homo sapiens) (P41235 whole entry, looked up, the tested form may be a part): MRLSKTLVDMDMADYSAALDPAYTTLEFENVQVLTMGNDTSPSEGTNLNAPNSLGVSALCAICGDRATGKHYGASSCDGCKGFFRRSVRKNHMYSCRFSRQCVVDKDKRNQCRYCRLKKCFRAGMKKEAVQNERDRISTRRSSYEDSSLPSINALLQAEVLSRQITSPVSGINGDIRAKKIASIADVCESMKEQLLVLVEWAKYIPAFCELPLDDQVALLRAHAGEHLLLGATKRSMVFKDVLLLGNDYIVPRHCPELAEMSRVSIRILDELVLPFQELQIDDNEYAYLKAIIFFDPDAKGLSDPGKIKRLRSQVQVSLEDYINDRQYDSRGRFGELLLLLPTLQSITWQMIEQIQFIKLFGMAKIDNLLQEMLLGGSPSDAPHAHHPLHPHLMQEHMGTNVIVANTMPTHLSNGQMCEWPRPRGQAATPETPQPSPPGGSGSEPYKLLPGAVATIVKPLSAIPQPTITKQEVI
How it was run: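 Endpoint reflects transcriptional activation of a GAL4-UAS reporter by an HNF4a-GAL4 chimera in transfected HepG2 cells, 24 h post-dosing. Fluorescence from RT-PCR products separated by capillary electrophoresis; DMSO baseline.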

[8] = ATG_M_32_TRANS: Attagene TRANS-FACTORIAL HepG2 Assay for M32 Transcription Factor (Internal Marker) (AID 2282984); conditions: HepG2 Attagene TRANS M32 internal marker reporter
How it was run: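 Internal-marker readout from a multiplexed transcription reporter panel. HepG2 cells were transfected with GAL4-UAS reporter units, treated 24 hours, and reporter transcript levels determined by fluorescence after RT-PCR and capillary separation.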

[9] = molecular target: Nuclear receptor subfamily 4 group A member 2 (Homo sapiens) (UniProt P43354); assay: ATG_NURR1_TRANS: Attagene TRANS-FACTORIAL HepG2 Assay for human Nuclear Receptor Related Protein 1 (NURR1) (AID 2282985); conditions: HepG2 Attagene TRANS reporter, mRNA readout
Sequence of Nuclear receptor subfamily 4 group A member 2 (Homo sapiens) (P43354 whole entry, looked up): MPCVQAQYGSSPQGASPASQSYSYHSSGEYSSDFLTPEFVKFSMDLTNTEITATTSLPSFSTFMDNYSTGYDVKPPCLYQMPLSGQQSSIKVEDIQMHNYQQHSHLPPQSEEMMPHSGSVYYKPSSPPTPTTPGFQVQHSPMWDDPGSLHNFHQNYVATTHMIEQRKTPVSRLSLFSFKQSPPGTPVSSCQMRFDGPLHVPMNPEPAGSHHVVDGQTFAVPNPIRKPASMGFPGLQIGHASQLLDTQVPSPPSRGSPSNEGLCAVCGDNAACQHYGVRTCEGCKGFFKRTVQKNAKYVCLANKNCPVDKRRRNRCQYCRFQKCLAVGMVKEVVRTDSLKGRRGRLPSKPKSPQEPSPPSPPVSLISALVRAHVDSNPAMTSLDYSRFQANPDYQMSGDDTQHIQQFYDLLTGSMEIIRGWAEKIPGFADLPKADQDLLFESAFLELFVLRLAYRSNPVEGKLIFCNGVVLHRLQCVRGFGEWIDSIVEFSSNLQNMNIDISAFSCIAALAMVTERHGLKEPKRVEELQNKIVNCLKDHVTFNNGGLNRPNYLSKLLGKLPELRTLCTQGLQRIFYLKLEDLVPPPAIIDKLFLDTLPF
How it was run: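 Endpoint: reporter mRNA increase relative to DMSO. HepG2 cells transfected with reporter units, treated 24 h; RNA processed by RT-PCR, labelling, HpaI digestion and capillary electrophoresis.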

[10] = molecular target: Transcriptional activator Myb (Homo sapiens) (UniProt P10242); assay: ATG_Myb_CIS: Attagene CIS-FACTORIAL HepG2 Assay for human Myeloblastosis (Myb) Proto-Oncogene Transcription Factor (AID 2282986; active = hit-call score of the fitted dose curve at least 0.9, where 1 is the maximum; inactive = score below 0.9); conditions: HepG2 Attagene CIS-FACTORIAL Myb reporter transcription; actives raise or lower the signal
Sequence of Transcriptional activator Myb (Homo sapiens) (P10242 whole entry, looked up): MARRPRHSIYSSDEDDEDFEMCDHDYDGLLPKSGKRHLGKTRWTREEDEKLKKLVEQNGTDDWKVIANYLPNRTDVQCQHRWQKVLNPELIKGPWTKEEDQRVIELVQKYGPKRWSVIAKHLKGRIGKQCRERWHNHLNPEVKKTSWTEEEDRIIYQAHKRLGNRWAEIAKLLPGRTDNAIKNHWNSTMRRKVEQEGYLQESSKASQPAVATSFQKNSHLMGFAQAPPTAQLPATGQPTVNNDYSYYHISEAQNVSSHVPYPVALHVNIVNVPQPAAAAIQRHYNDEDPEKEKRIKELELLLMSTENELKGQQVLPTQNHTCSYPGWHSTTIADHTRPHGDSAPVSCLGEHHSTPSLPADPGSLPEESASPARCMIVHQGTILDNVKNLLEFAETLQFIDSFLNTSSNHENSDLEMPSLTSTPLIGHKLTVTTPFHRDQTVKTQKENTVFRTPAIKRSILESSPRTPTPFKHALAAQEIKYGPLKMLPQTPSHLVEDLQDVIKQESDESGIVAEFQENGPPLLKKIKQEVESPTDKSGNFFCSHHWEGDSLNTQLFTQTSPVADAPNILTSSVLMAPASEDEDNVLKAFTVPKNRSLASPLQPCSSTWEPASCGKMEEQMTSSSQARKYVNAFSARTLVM
How it was run: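 Reporter transcript levels, quantified by fluorescent RT-PCR and capillary electrophoresis, serve as the read-out. Transfected HepG2 cells carrying cis-promoter reporter units are dosed for 24 hours, and curves are fitted bidirectionally against DMSO controls.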

[11] = molecular target: Nuclear respiratory factor 1 (Homo sapiens) (UniProt Q16656); assay: ATG_NRF1_CIS: Attagene CIS-FACTORIAL HepG2 Assay for human Nuclear Respiratory Factor 1 (NRF1) Orphan Gene (AID 2282987; active = hit-call score of the fitted dose curve at least 0.9, where 1 is the maximum; inactive = score below 0.9); conditions: HepG2 NRF1 cis-element reporter, Attagene multiplex; actives raise or lower the signal
Sequence of Nuclear respiratory factor 1 (Homo sapiens) (Q16656 whole entry, looked up): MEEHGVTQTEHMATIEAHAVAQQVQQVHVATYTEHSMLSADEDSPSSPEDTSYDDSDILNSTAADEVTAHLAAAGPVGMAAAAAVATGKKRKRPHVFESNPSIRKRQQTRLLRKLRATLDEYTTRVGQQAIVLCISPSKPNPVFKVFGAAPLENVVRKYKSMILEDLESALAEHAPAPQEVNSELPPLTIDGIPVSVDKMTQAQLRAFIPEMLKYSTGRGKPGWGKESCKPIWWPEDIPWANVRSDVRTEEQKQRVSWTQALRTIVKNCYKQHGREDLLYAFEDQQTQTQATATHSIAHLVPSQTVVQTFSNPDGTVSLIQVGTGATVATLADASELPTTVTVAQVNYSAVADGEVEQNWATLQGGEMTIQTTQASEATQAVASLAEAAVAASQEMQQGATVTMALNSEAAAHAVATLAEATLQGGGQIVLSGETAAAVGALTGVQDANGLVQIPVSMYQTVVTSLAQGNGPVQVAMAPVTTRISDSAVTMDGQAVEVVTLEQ
How it was run: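 Multiplexed cis-reporter assay, HepG2 cells, 24 h treatment. Total RNA → oligo(dT) RT → PCR with reporter-specific primers → 6-FAM primer extension → HpaI cut → CE. Bidirectional fit vs DMSO.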

[12] = molecular target: Oxysterols receptor LXR-alpha (Homo sapiens) (UniProt Q13133); assay: ATG_LXRa_TRANS: Attagene TRANS-FACTORIAL HepG2 Assay for human Liver X Receptor alpha (LXRa) (AID 2282980); conditions: HepG2 Attagene TRANS reporter, LXRa transactivation
Sequence of Oxysterols receptor LXR-alpha (Homo sapiens) (Q13133 whole entry, looked up, the tested form may be a part): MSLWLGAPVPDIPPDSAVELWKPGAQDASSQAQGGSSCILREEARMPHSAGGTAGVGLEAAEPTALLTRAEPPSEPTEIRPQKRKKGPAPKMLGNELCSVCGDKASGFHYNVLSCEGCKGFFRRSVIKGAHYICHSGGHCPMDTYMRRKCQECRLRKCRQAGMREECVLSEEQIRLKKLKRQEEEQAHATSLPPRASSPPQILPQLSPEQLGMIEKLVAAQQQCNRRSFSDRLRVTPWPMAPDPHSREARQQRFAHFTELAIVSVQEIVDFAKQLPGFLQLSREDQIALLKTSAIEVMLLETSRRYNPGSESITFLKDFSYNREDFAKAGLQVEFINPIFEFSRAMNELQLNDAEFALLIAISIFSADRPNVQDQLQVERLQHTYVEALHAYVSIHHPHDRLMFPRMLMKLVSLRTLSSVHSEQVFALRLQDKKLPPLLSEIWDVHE
How it was run: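 Chemical-induced reporter mRNA measured by RT-PCR with fluorescent labelling and capillary electrophoresis after 24 h dosing of transiently transfected HepG2 cells expressing exogenous NR-Gal4 chimeras; increases scored against DMSO baseline.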

[13] = ATG_M_06_TRANS: Attagene TRANS-FACTORIAL HepG2 Assay for M06 Transcription Factor (Internal Marker) (AID 2282983); conditions: HepG2 Attagene TRANS M06 internal marker reporter
How it was run: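 Background-control reporter readout: after 24 h chemical exposure of transiently transfected HepG2 (GAL4-UAS reporter units), mRNA quantified by RT-PCR with fluorescent labeling and capillary electrophoresis. Gain-of-signal fitting against DMSO baseline.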

[14] = molecular target: Nuclear receptor subfamily 1 group I member 3 (Homo sapiens) (UniProt Q14994); assay: ATG_CAR_TRANS: Attagene TRANS-FACTORIAL HepG2 Assay for human Constitutive Androstane Receptor (CAR) (AID 2282969); conditions: HepG2 Attagene TRANS-FACTORIAL CAR reporter;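 also: activators raise reporter mRNA above DMSO so AC50 marks induction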
Sequence of Nuclear receptor subfamily 1 group I member 3 (Homo sapiens) (Q14994 whole entry, looked up, the tested form may be a part): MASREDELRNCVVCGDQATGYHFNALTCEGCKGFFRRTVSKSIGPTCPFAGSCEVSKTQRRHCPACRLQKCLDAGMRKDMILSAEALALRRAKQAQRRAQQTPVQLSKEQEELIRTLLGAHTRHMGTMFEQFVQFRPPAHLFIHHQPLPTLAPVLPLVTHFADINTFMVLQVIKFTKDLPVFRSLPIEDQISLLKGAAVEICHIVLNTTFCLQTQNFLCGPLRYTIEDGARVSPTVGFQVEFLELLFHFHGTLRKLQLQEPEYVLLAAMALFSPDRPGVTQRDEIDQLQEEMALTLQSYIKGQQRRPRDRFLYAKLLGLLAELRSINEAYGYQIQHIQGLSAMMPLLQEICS
How it was run: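 Transiently transfected HepG2, multiplex TRANS reporters (CAR-Gal4 chimera driving GAL4-UAS reporter). 24 h dosing. Readout: reporter transcript by RT-PCR + capillary electrophoresis, fluorescence intensity; positive direction vs DMSO.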

[15] = ATG_GAL4_TRANS: Attagene TRANS-FACTORIAL HepG2 Assay for GAL4 (Internal Marker) (AID 2282976); conditions: HepG2 Attagene TRANS GAL4 internal marker reporter
How it was run: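 In transfected human HepG2 liver cells dosed 24 h, GAL4 reporter mRNA serves as a baseline marker. Detection by RT-PCR with fluorescent capillary electrophoresis, activity fitted upward relative to DMSO.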

[16] = molecular target: Estrogen-related receptor gamma (Homo sapiens) (UniProt P62508); assay: ATG_ERRg_TRANS: Attagene TRANS-FACTORIAL HepG2 Assay for human Estrogen-Related Receptor gamma (ERRg) (AID 2282977); conditions: HepG2 Attagene TRANS reporter, ERRg transactivation;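 also: hits increase reporter signal over DMSO so potencies reflect activators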
How it was run: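 Exogenous NR-Gal4 chimera activity measured as reporter transcript induction after 24 h in transiently transfected HepG2 cells. RNA reverse-transcribed, PCR-amplified, 6-FAM-labelled and resolved by capillary electrophoresis; increase over DMSO baseline.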

[17] = molecular target: Bile acid receptor (Homo sapiens) (UniProt Q96RI1); assay: ATG_FXR_TRANS: Attagene TRANS-FACTORIAL HepG2 Assay for Farnesoid X Receptor (FXR) (AID 2282979); conditions: HepG2 Attagene TRANS FXR-GAL4 reporter transcription;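 also: hits raise reporter mRNA above DMSO so AC50 marks FXR activation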
Sequence of Bile acid receptor (Homo sapiens) (Q96RI1 whole entry, looked up, the tested form may be a part): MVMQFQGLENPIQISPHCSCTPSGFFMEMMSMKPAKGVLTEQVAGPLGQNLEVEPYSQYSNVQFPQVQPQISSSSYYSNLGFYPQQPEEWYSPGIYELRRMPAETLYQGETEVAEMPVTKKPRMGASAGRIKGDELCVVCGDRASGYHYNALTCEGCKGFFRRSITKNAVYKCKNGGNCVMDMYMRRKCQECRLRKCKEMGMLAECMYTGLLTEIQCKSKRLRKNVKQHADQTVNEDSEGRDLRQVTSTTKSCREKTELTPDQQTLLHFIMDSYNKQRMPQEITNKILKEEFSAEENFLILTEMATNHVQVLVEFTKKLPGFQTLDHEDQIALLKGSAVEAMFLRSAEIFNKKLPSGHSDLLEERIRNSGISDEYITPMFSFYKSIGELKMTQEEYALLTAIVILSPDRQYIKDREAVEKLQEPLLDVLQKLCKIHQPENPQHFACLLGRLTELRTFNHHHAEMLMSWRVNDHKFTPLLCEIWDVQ
How it was run: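 Reporter transcripts from transfected HepG2 cells were measured 24 h after dosing, using RT-PCR with capillary electrophoresis of 6-FAM-labelled fragments. The read-out reflects activity of exogenous FXR-Gal4 chimera on GAL4-UAS units, with induction relative to DMSO.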

[18] = molecular target: Estrogen receptor (Homo sapiens) (UniProt P03372); assay: ATG_ERa_TRANS: Attagene TRANS-FACTORIAL HepG2 Assay for human Estrogen Receptor alpha (ERa) (AID 2282970); conditions: HepG2 Attagene TRANS ERa GAL4 reporter, mRNA
How it was run: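 Reporter transcripts were measured 24 h after dosing by RT-PCR with fluorescent primer extension and capillary electrophoresis. The system is transiently transfected HepG2 expressing exogenous NR-Gal4 chimeras driving GAL4-UAS reporters; DMSO is the baseline.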

[19] = molecular target: Steroid hormone receptor ERR1 (Homo sapiens) (UniProt P11474); assay: ATG_ERRa_TRANS: Attagene TRANS-FACTORIAL HepG2 Assay for human Estrogen-Related Receptor alpha (ERRa) (AID 2282971); conditions: HepG2 Attagene TRANS reporter, ERRa transactivation
How it was run: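 Reporter transcripts from ERRa-Gal4 chimera activity measured in transiently transfected human HepG2 cells 24 hours after dosing, using RT-PCR with 6-FAM primer extension, HpaI digestion and capillary electrophoresis; DMSO is baseline.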

Measured: outcome

C=C(C)[C@@H]1CC=C(C)C(=O)C1
inactive: [1] | [2] | [3] | [4] | [5] | [6] | [7] | [8] | [9] | [10] | [11]

OCCc1ccccc1
inactive: [1] | [3] | [12] | [6] | [7] | [13] | [9] | [11]

O=C(O)c1cc(C(=O)O)cc([N+](=O)[O-])c1
inactive: [1] | [2] | [14] | [3] | [4] | [15] | [5] | [12] | [6] | [8] | [9] | [10] | [11]

COC(=O)c1ccc([N+](=O)[O-])cc1
inactive: [2] | [3] | [15] | [16] | [5] | [7] | [13] | [8] | [9] | [10] | [11]

CC/C=C\CCOC(=O)CC
inactive: [1] | [4] | [17] | [9] | [11]

CC[N+](C)(CC)CC
inactive: [1] | [3] | [4] | [15] | [5] | [17] | [7] | [13] | [10] | [11]

CC(C)(C)CC(C)(C)c1ccc(OCCOCC[N+](C)(C)Cc2ccccc2)cc1
inactive: [2] | [18] | [19] | [3] | [4] | [15] | [16] | [5] | [17] | [7] | [8] | [9] | [10] | [11]

Nc1ccc2cc(S(=O)(=O)O)cc(O)c2c1N=Nc1ccccc1C(F)(F)F
inactive: [1] | [2] | [3] | [4] | [5] | [17] | [12] | [6] | [7] | [8] | [9] | [11]

Clc1cc(Cl)c(-c2c(Cl)c(Cl)cc(Cl)c2Cl)cc1Cl
inactive: [1] | [2] | [19] | [4] | [5] | [17] | [8] | [9] | [10] | [11]
